Results reported in PubChem BioAssay (NCATS).
Active and inactive are the calls of the source. Entries that show only a call come without a potency. Unless noted, calls come from the whole dose curve; as a rule, active = well fitted inhibition curve with a large enough effect; inconclusive = small, poorly fitted or top-dose-only effect; inactive = no such curve, though single readings can be large or run the other way.

Legend:
[1] = target: Pyruvate kinase (Leishmania mexicana) (UniProt Q27686); experiment: qHTS Validation Assay for Inhibitors of Leishmania Mexicana Pyruvate Kinase (AID 945); details: purified L. mexicana pyruvate kinase, enzyme activity, E451W mutant enzyme; series mostly up to 57.5 µM
Pyruvate kinase (Leishmania mexicana), sequence (Q27686 2-499 E452W): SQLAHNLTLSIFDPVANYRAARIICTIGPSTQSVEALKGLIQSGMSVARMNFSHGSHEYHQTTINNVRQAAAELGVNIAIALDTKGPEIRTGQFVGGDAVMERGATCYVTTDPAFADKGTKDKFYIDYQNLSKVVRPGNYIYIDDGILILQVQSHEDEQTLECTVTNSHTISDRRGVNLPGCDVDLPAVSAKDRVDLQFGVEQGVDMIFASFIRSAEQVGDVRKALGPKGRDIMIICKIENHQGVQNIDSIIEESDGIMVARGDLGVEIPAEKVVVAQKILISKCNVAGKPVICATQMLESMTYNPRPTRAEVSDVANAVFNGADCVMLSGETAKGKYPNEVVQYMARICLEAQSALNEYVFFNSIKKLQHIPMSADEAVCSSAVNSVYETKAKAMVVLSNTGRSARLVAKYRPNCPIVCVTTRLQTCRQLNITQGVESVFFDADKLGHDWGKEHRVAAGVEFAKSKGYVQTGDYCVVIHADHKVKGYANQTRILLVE
Procedure, shortened: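 The enzyme is a highly purified E451W mutant of LmPYK used at 0.2 nM. It converts 0.5 mM PEP and 0.1 mM ADP over 1 h at room temperature; product ATP is quantified by luciferase luminescence relative to DMSO controls.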

[2] = target: Pyruvate kinase PKM (Homo sapiens) (UniProt P14618); experiment: qHTS Assay for Activators of Human Muscle Pyruvate Kinase (AID 954; active = well fitted curve in the direction sought with a large enough effect, not every such curve was filed as active); details: purified human muscle pyruvate kinase, luciferase-coupled luminescence, 1 h; series mostly up to 57.5 µM
Pyruvate kinase PKM (Homo sapiens), sequence (P14618 whole entry, looked up): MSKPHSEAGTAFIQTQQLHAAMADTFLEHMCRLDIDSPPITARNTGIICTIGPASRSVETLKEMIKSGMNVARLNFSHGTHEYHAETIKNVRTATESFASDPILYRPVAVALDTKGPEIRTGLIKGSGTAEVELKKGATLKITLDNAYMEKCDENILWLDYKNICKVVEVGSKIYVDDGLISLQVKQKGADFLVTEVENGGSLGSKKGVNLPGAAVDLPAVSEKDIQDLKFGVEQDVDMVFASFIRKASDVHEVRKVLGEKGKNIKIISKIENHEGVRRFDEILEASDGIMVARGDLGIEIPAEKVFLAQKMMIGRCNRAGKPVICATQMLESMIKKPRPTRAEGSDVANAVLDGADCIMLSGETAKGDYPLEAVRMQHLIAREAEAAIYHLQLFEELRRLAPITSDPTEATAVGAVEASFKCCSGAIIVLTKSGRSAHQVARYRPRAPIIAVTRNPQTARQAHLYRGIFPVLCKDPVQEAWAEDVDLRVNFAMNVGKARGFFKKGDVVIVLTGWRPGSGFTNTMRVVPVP
Procedure, shortened: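 Human PKM2 activity is measured as ATP generation, detected by luciferase-coupled luminescence. The enzyme (0.1 nM) acts on 0.5 mM PEP and 0.1 mM ADP for 1 h at ambient temperature; data are normalized to uninhibited and full-inhibition wells.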

SMILES	Potency [1]	outcome [2]
Cn1cc(C2=C(c3ccc(Cl)cc3Cl)C(=O)NC2=O)c2ccccc21	inactive	inactive
Clc1ccc(N2CCN(Cc3c[nH]c4ncccc34)CC2)cc1	inactive	inactive
N#C/C(=C\c1ccc(O)c(O)c1)C(=O)c1ccc(O)c(O)c1	inactive	inactive
N#C/C(=C\c1ccc(O)c(O)c1)C(=O)NCCCc1ccccc1	inactive	inactive
O=C1C(SCCO)=C(SCCO)C(=O)c2ccccc21	inactive	inactive
CN(C)c1nc2c(Br)c(Br)c(Br)c(Br)c2[nH]1	inactive	inactive
C[C@@H](NC(=O)/C(C#N)=C/c1ccc(O)c(O)c1)c1ccccc1	inactive	inactive
CCCN(CC1CC1)c1nc(C)nc(Nc2c(Cl)cc(Cl)cc2Cl)c1Cl	inactive	inactive
CN(C)c1nc(N)c(C(=O)N=C(N)N)nc1Cl	inactive	inactive
O=C(O)[C@@H]1C[C@@H](C(=O)O)N1	inactive	inactive
COc1ccccc1CNCCCCCCNCCCCCCCCNCCCCCCNCc1ccccc1OC	inactive	inactive
O=C(O)c1cc(=O)c2c(Cl)cc(Cl)cc2[nH]1	inactive	inactive
c1ccc(-c2ccccn2)nc1	inactive	inactive
CC(C)(C=O)Cc1cc(C(C)(C)C)c(O)c(C(C)(C)C)c1	inactive	inactive
N.N.O=C(O)C1(C(=O)O)CCC1.[Pt]	inactive	inactive
